From PubChem BioAssay AID686999 (Broad Institute, 2013)
Measured potencies and affinities stand elsewhere. Inconclusive results are not listed. Activity calls are given as the source filed them.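 Rule for the calls: active = active in every separate test run, each with half-maximal potency at or under twice its top valid dose; inconclusive = the separate test runs give conflicting calls; inactive = inactive in every test run, including signal rising instead.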

Assay: Cryptococcus growth inhibition by alamar blue – cell lysis, cherry-picks, replicate tests, mechanism study for C. neoformans antifungal project, dose response (AID 686999)
Settings: 72 h; series mostly up to 35 µM; activity change, negative = inhibition: at the top concentration

Activity change, negative = inhibition, inactive:
COc1ccccc1NC(=S)NCc1ccc(Cl)cc1 17.9%, CCc1ccc(C(=O)NC(=S)NCc2cccnc2)cc1 6.98%, Fc1ccccc1NC(=S)NN(Cc1ccccc1)c1ccccc1 13.9%, COc1ccccc1NC(=S)NCc1ccccc1Cl 8.26%, COC(=O)C1=C(C)N(Cc2ccc(F)cc2)C(=S)NC1c1cccc(Cl)c1 (stereo unspecified) 3.12%, COc1cccc(NC(=S)N2CCC(Cc3ccccc3)CC2)c1 -12.5%, CCOC(=O)NC(=S)Nc1ccc(C(C)(C)C)cc1Br -0.187%, S=C(Nc1ccc(Cl)cc1Cl)Nc1ccccc1Oc1ccccc1 9.91%, CO[C@H]1CN(C)C(=O)c2cc(NC(=O)C3CC3)ccc2OC[C@@H](C)N(Cc2cncnc2)C[C@H]1C 9.34%, Fc1ccccc1NC(=S)NCCc1cccc(Cl)c1 8.81%, CCc1ccc(C(C)NC(=S)NCc2ccc(F)cc2)cc1 (stereo unspecified) -1.97%, COC(=O)C1=C(C)N(CC(C)C)C(=S)NC1c1cccc(F)c1 (stereo unspecified) 10.4% [at 42 µM], COC(=O)C1=C(C)N(Cc2ccc(Cl)cc2)C(=S)NC1c1cccc(Cl)c1 (stereo unspecified) -14.1%, S=C(NCCCc1ccccc1)Nc1ccccc1 22.7%, O=C(NC(=S)NCC1COc2ccccc2O1)c1ccc(Cl)cc1 (stereo unspecified) 22% [at 46 µM], COC(=O)C1=C(C)N(Cc2ccccc2)C(=S)N[C@H]1c1cccc(F)c1 9.11%, COC(=O)C1=C(C)N(Cc2ccc(F)cc2)C(=S)NC1c1ccccc1 (stereo unspecified) -0.405% [at 38 µM], CCCCN1C(=S)NC[C@@H]1Cc1ccccc1 -1.43%, COc1ccc(C(=O)NC(=S)Nc2ccccc2N2CCCCC2)cc1[N+](=O)[O-] 9.23%, COc1ccc(NC(=S)NCc2ccc(Cl)cc2)c(OC)c1 5.43%, Cc1ccc(C(=O)NC(=S)Nc2ccc(N3CCOCC3)cc2)cc1 7.95%
